# Source: PubChem BioAssay
# Most compounds without a hit are left out; they make up all but 1.6% or so of the library.
# NSD2 HMT inh: inhibitors of human histone methyltransferase NSD2 | O96028 | NSD2 peptide methylation, AlphaScreen, 120 min | inhibition, % at 12.5 µM | 0.54% of 310,000 active | AID 743445; in the data active = inhibition above about 50%
# Casp6 inh: inhibitors of human caspase-6. P55212. purified caspase-6, Z-VEID-R110 cleavage fluorescence. inhibition, % at 12.5 µM. 0.53% of 350,000 active. AID 686996;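 active = mean inhibition across replicates at least about 35%, with every replicate also reaching that limit, limit read from the data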;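 also: 0% = median of neutral control wells and 100% = no fluorescence left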
# SUMO HTRF inh: SUMOylation inhibition | HTRF SUMOylation assay, SAE1/SAE2 + UBC9, in vitro | inhibition, % at 35 µM | 0.36% of 290,000 active | AID 2006; in the data active = inhibition above about 50%, passing the limit was not always enough
# SIRT5 inh: blocks human SIRT5 desuccinylation of peptide. Purified SirT5, succinyl-peptide AMC, trypsin-coupled fluorescence. 1.1% of 330,000 active. inhibition, % at 15 µM. AID 652115. Q9NXA8; in the data active = inhibition above about 15%
# Target sequence (Q9NXA8 whole entry, looked up): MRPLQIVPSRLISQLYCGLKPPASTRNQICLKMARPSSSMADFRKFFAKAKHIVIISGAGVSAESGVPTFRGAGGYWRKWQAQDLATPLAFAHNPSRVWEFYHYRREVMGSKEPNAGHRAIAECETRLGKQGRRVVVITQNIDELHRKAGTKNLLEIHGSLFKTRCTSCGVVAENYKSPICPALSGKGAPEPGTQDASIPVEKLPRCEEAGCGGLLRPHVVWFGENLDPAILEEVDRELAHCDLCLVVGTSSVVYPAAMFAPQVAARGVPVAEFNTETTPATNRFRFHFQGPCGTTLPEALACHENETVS
# AlphaScreen art: interferes with AlphaScreen signal, flagging NSD2 false positives. shares compounds with NSD2 HMT inh. AID 1053174. AlphaScreen artifact counterscreen, preloaded methylated H4 peptide. 9.4% of 1,500 active. AC35, µM (highest dose often 10 µM), for inactives: top-dose activity change, negative = signal loss; call rule not given here
# Numbers without * were called inactive; / = not tested or not shown.
SMILES,NSD2 HMT inh,Casp6 inh,SUMO HTRF inh,SIRT5 inh,AlphaScreen art
CC=Cc1ccc2n(c1=O)C[C@@H]1[C@@H](CO)[C@H](C(=O)OC)[C@H]2N1CC1CCCC1 (mixture of isomers),/,-1,/,-1,/
CC1(C)CC(=O)C2=C(C1)NC(=O)C21C(C(=O)OC(C)(C)C)=C(N)Oc2ccc(Br)cc21 (configuration not stated),62*,3,2,0,-5%
CCOC(=O)c1c(N)n(CCN2CCCCC2)c2nc3ccccc3nc12,-10,-7,18,-8,/
CCCCn1c(=O)c(C=Nc2ccc(Cl)cc2)c(O)n(Cc2ccco2)c1=O,/,3,-9,-5,/
CCC(C)NC(=O)c1c(N)n(CCCOC)c2nc3ccccc3nc12 (configuration not stated),106*,/,101,/,10%
CCN1CCN(c2ccc(N)cc2)CC1,57*,-76,-3,6,-7%
CN1C(=O)NC(=O)/C(=C/c2ccc([N+](=O)[O-])o2)C1=O,59*,56*,18,2,-3%
COC(=O)[C@H]1[C@H](CO)[C@H]2Cn3c(ccc(-c4ccccc4OC)c3=O)[C@@H]1N2Cc1ccccc1,/,/,/,-6,/
COCCNC(=O)c1c(NC(=O)c2ccco2)n(Cc2ccccc2)c2nc3ccccc3nc12,113*,/,99,/,8%
Cc1ccc(/C=C2/C(=O)NC(=O)N(C)C2=O)cc1,3,4,1,2,/
O=C(O)[C@@H]1[C@@H](CO)[C@@H]2Cn3c(ccc(-c4cccnc4)c3=O)[C@H]1N2C(=O)Nc1cc(F)ccc1F,/,0,/,-44,/
C=CCN1C(=O)C2(C(C(=O)OCC)=C(N)Oc3ccccc32)C2=C1CCCC2=O (configuration not stated),-2,/,5,/,/
NS(=O)(=O)c1ccc(N=Nc2c(O)[nH]c(=S)[nH]c2=O)cc1,3,1,-18,5,/
CC(C)n1c(=O)c(C=Nc2ccc(S(N)(=O)=O)cc2)c(O)n(Cc2ccco2)c1=O,67*,12,32,2,-4%
CNCCCc1ccccc1,103*,/,23,/,2%
COc1ccc(CCC(C)NCCc2ccccc2)cc1 (configuration not stated),0,/,-6,/,/
O=c1[nH]c(=S)[nH]c(O)c1N=Nc1cc(S(=O)(=O)Nc2ccc(Cl)cc2)ccc1Cl,66*,0,/,5,-9%
CCN1CCN(c2ccc(N)cc2C)CC1,60*,-69,2,-6,-5%
COC(=O)[C@H]1[C@H](CO)[C@H]2Cn3c(ccc(-c4cncnc4)c3=O)[C@@H]1N2S(=O)(=O)c1ccccc1C,/,2,/,-44,/
O=C(Cc1ccccn1)N1CCCCN2[C@H](CO)[C@H](c3ccc(-c4ccc(F)cc4)cc3)[C@H]2C1,/,1,/,0,/
CCCCn1c(NS(=O)(=O)c2ccccc2)c(C(=O)OCC)c2nc3ccccc3nc21,99*,/,100*,/,-2%
